The panel holds about 79,000 compounds, 15% with a hit somewhere; the sample as a whole holds those more often. Activity calls are given as the source filed them. Rule as the data show it: active = growth inhibition above about 70%; inactive = the rest.
Columns and labels:
[1] = NCI Yeast Anticancer Drug Screen. Data for the rad52 strain (AID 147);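 also: 0% = growth of vehicle-treated control cultures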; conditions: S. cerevisiae rad52 mutant growth inhibition, hits give high values
Summary of the method: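 Vehicle-treated cultures served as the reference for growth inhibition of compound-exposed yeast bearing a DNA repair mutation.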

[2] = NCI Yeast Anticancer Drug Screen. Data for the wt1 strain (AID 149);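 also: 0% = growth of vehicle-treated wt1 cultures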; conditions: S. cerevisiae wt1 strain (SPY 50644) growth inhibition, hits give high values
Summary of the method: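 Each compound is tested on wt1 yeast and the loss of growth versus vehicle gives the inhibition value.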

[3] = NCI Yeast Anticancer Drug Screen. Data for the rad50EPP+ strain (AID 151);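 also: 0% = growth of vehicle-treated control cultures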; conditions: S. cerevisiae rad50 mutant strain, hits give high values
Summary of the method: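 In this screen, rad50EPP+ yeast were exposed to compounds. Growth inhibition was scored against vehicle-treated controls.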

[4] = NCI Yeast Anticancer Drug Screen. Data for the mgt1 strain (AID 153); conditions: S. cerevisiae mgt1 mutant growth inhibition, hits give high values
Summary of the method: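 mgt1 strain exposed; growth vs vehicle control recorded as inhibition.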

[5] = NCI Yeast Anticancer Drug Screen. Data for the rad50 strain (AID 155);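 also: 0% = growth of vehicle-only cultures of the same strain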; conditions: S. cerevisiae rad50 strain growth inhibition, hits give high values
Summary of the method: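 Vehicle-treated cultures provide the reference for the growth inhibition reported for compound-exposed, repair-deficient yeast.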

[6] = NCI Yeast Anticancer Drug Screen. Data for the mec2-1 strain (AID 157); conditions: S. cerevisiae mec2-1 strain, hits give high values
Summary of the method: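 Vehicle-treated cultures served as reference for growth inhibition of compound-exposed mec2-1 yeast.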

[7] = NCI Yeast Anticancer Drug Screen. Data for the rad14 strain (AID 159);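 also: 0% = growth of vehicle-treated control cultures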; conditions: S. cerevisiae rad14 strain growth inhibition, hits give high values
Summary of the method: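 Inhibition of growth is reported for a repair-deficient yeast mutant following compound treatment, calculated relative to cultures that received vehicle.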

[8] = NCI Yeast Anticancer Drug Screen. Data for the sgs1 mgt1 strain (AID 161);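 also: 0% = growth of cultures given vehicle only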; conditions: S. cerevisiae sgs1 mgt1 strain, hits give high values
Summary of the method: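 Genetically altered yeast, compound exposure, growth inhibition relative to vehicle.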

[9] = NCI Yeast Anticancer Drug Screen. Data for the CLN2oe strain (AID 163);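 also: 0% = growth of vehicle-only control cultures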; conditions: S. cerevisiae CLN2oe strain, hits give high values
Summary of the method: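 Inhibition relative to vehicle-treated yeast is reported. Cells: strain with genetic alteration in cell-cycle control, grown with compound.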

[10] = NCI Yeast Anticancer Drug Screen. Data for the cln2 rad14 strain (AID 165);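 also: 0% = growth equal to vehicle treated cultures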; conditions: S. cerevisiae cln2 rad14 strain, hits give high values
Summary of the method: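 Each compound was tested on cln2 rad14 yeast. Inhibition of growth was calculated against vehicle-exposed controls.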

[11] = NCI Yeast Anticancer Drug Screen. Data for the bub3 strain (AID 167); conditions: S. cerevisiae bub3 mutant strain, hits give high values
Summary of the method: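 Mutant yeast screening strain plus compound; vehicle-treated cultures serve as the 0% inhibition reference.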

[12] = NCI Yeast Anticancer Drug Screen. Data for the mlh1 strain (AID 171);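 also: 0% = growth of vehicle-treated control cultures of the same strain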; conditions: S. cerevisiae mlh1 strain growth inhibition, hits give high values
Summary of the method: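 Vehicle-normalised growth inhibition of a repair- or checkpoint-altered yeast strain following compound treatment.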

[13] = NCI Yeast Anticancer Drug Screen. Data for the sgs1 strain (AID 173);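 also: 0% = growth of vehicle-only control cultures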; conditions: S. cerevisiae sgs1 mutant, hits give high values
Summary of the method: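 Screen format: yeast with repair or checkpoint alterations, compound exposure, growth read relative to vehicle.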

[14] = NCI Yeast Anticancer Drug Screen. Data for the mlh1 rad18 strain (AID 175); conditions: S. cerevisiae mlh1 rad18 strain growth inhibition, hits give high values
Summary of the method: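 Vehicle-treated cultures served as the reference for growth inhibition in a yeast strain carrying DNA damage repair alterations exposed to each compound.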

[15] = NCI Yeast Anticancer Drug Screen. Data for the rad18 strain (AID 177); conditions: S. cerevisiae rad18 mutant growth inhibition, hits give high values
Summary of the method: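 Test articles were incubated with altered yeast defective in DNA damage repair. Results are given as inhibition of growth versus vehicle.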

[16] = NCI Yeast Anticancer Drug Screen. Data for the wt2 strain (AID 169); conditions: S. cerevisiae wt2 strain growth inhibition, hits give high values
Summary of the method: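 Inhibition of yeast growth was determined after compound treatment, normalised to controls receiving only vehicle.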

[17] = at 5.0 µM (retest, dose inferred, filed as 0.5)
[18] = at 50.0 µM (retest, dose inferred, filed as 5.0)

Measured: growth inhibition

O=[N+]([O-])c1ccc2c(c1)/C(=N/N=C1c3ccccc3Cc3ccccc31)c1cc([N+](=O)[O-])cc([N+](=O)[O-])c1-2
inactive: [1]; at 1.2 µM 9% | [1]; at 3.7 µM 32% | [2]; at 1.2 µM -19% | [2]; at 3.7 µM 21% | [3]; at 1.2 µM -7% | [4]; at 1.2 µM 16% | [5]; at 1.2 µM -10% | [5]; at 3.7 µM 60% | [5]; [17] 9% | [6]; at 1.2 µM 16% | [6]; [17] 24% | [7]; at 1.2 µM 16% | [7]; at 3.7 µM 53% | [9]; at 1.2 µM 28% | [9]; at 3.7 µM 50% | [10]; [17] 25% | [11]; at 1.2 µM 4% | [11]; at 3.7 µM 57% | [11]; [17] 63% | [12]; at 1.2 µM 15% | [12]; at 3.7 µM 50% | [13]; at 1.2 µM 18% | [13]; at 3.7 µM 64% | [14]; [17] 27% | [15]; at 1.2 µM 50%
active: [1]; at 11.0 µM 91% | [1]; at 33.0 µM 98% | [1]; at 100.0 µM 96% | [2]; at 11.0 µM 99% | [2]; at 33.0 µM 99% | [2]; at 100.0 µM 97% | [3]; at 3.7 µM 86% | [3]; at 11.0 µM 99% | [3]; at 33.0 µM 97% | [3]; at 100.0 µM 94% | [4]; at 3.7 µM 74% | [4]; at 11.0 µM 99% | [4]; at 33.0 µM 98% | [4]; at 100.0 µM 93% | [5]; at 11.0 µM 96% | [5]; at 33.0 µM 98% | [5]; [18] 96% | [5]; at 50.0 µM 82.7% | [5]; at 100.0 µM 94% | [6]; at 3.7 µM 78% | [6]; at 11.0 µM 99% | [6]; at 33.0 µM 98% | [6]; [18] 96% | [6]; at 50.0 µM 81.5% | [6]; at 100.0 µM 95% | [7]; at 11.0 µM 98% | [7]; at 33.0 µM 99% | [7]; at 100.0 µM 95% | [8]; [17] 75% | [8]; [18] 98% | [8]; at 50.0 µM 89.2% | [9]; at 11.0 µM 99% | [9]; at 33.0 µM 99% | [9]; at 100.0 µM 95% | [10]; [18] 97% | [10]; at 50.0 µM 85.8% | [11]; at 11.0 µM 99% | [11]; at 33.0 µM 98% | [11]; [18] 98% | [11]; at 50.0 µM 85.9% | [11]; at 100.0 µM 91% | [12]; at 11.0 µM 99% | [12]; at 33.0 µM 98% | [12]; at 100.0 µM 93% | [13]; at 11.0 µM 99% | [13]; at 33.0 µM 99% | [13]; at 100.0 µM 95% | [14]; [18] 96% | [14]; at 50.0 µM 82.5% | [15]; at 3.7 µM 81% | [15]; at 11.0 µM 97% | [15]; at 33.0 µM 97% | [15]; at 100.0 µM 94%

OCc1ccccc1Cc1ccccc1
active: [5]; at 50.0 µM 87.9% | [14]; at 50.0 µM 79.6%
inactive: [1]; at 1.2 µM -4% | [1]; at 3.7 µM 0% | [1]; at 11.0 µM -2% | [1]; at 33.0 µM -3% | [1]; at 100.0 µM -3% | [2]; at 1.2 µM 0% | [2]; at 3.7 µM -1% | [2]; at 11.0 µM 0% | [2]; at 33.0 µM -2% | [2]; at 100.0 µM -7% | [3]; at 1.2 µM 2% | [3]; at 3.7 µM 2% | [3]; at 11.0 µM 8% | [3]; at 33.0 µM 12% | [3]; at 100.0 µM 30% | [4]; at 1.2 µM -3% | [4]; at 3.7 µM -5% | [4]; at 11.0 µM -2% | [4]; at 33.0 µM 12% | [4]; at 100.0 µM -10% | [5]; at 1.2 µM -1% | [5]; at 3.7 µM 0% | [5]; [17] 7% | [5]; at 11.0 µM -1% | [5]; at 33.0 µM -3% | [5]; [18] 21% | [5]; at 100.0 µM -6% | [6]; at 1.2 µM -1% | [6]; at 3.7 µM 2% | [6]; [17] -2% | [6]; at 11.0 µM -4% | [6]; at 33.0 µM -6% | [6]; [18] -17% | [6]; at 50.0 µM 53.4% | [6]; at 100.0 µM -6% | [7]; at 1.2 µM -1% | [7]; at 3.7 µM -1% | [7]; at 11.0 µM 0% | [7]; at 33.0 µM -2% | [7]; at 100.0 µM -3% | [8]; [17] 0% | [8]; [18] 50% | [8]; at 50.0 µM 60.5% | [9]; at 1.2 µM -7% | [9]; at 3.7 µM 0% | [9]; at 11.0 µM -2% | [9]; at 33.0 µM -5% | [9]; at 100.0 µM -7% | [10]; [17] 5% | [10]; [18] -2% | [10]; at 50.0 µM 32.9% | [11]; at 1.2 µM 2% | [11]; at 3.7 µM -1% | [11]; [17] 12% | [11]; at 11.0 µM 5% | [11]; at 33.0 µM 1% | [11]; [18] 40% | [11]; at 50.0 µM 65.8% | [11]; at 100.0 µM -9% | [12]; at 1.2 µM -1% | [12]; at 3.7 µM -1% | [12]; at 11.0 µM 0% | [12]; at 33.0 µM -2% | [12]; at 100.0 µM -3% | [13]; at 1.2 µM 0% | [13]; at 3.7 µM 2% | [13]; at 11.0 µM 2% | [13]; at 33.0 µM 1% | [13]; at 100.0 µM -1% | [14]; [17] 3% | [14]; [18] 63% | [15]; at 1.2 µM -1% | [15]; at 3.7 µM 0% | [15]; at 11.0 µM -16% | [15]; at 33.0 µM -2% | [15]; at 100.0 µM -6%

NNC(=O)CCc1cc2ccccc2c2ccccc12
inactive: [1]; at 1.2 µM -15% | [1]; at 3.7 µM -10% | [1]; at 11.0 µM -5% | [1]; at 33.0 µM 26% | [2]; at 1.2 µM 3% | [2]; at 3.7 µM 2% | [2]; at 11.0 µM 9% | [2]; at 33.0 µM 4% | [3]; at 1.2 µM -8% | [3]; at 3.7 µM -21% | [3]; at 11.0 µM -16% | [3]; at 33.0 µM 28% | [3]; at 100.0 µM 50% | [4]; at 1.2 µM -3% | [4]; at 3.7 µM -8% | [4]; at 11.0 µM -2% | [4]; at 33.0 µM 1% | [5]; at 1.2 µM -13% | [5]; at 3.7 µM -16% | [5]; [17] 19% | [5]; at 11.0 µM -12% | [5]; at 33.0 µM 38% | [6]; at 1.2 µM -2% | [6]; at 3.7 µM -2% | [6]; [17] 12% | [6]; at 11.0 µM -2% | [6]; at 33.0 µM -2% | [7]; at 1.2 µM -2% | [7]; at 3.7 µM -1% | [7]; at 11.0 µM 23% | [7]; at 33.0 µM 31% | [8]; [17] 28% | [9]; at 1.2 µM -9% | [9]; at 3.7 µM -7% | [9]; at 11.0 µM -12% | [9]; at 33.0 µM -2% | [10]; [17] 11% | [16]; at 1.2 µM -8% | [16]; at 3.7 µM 1% | [16]; at 11.0 µM 18% | [16]; at 33.0 µM 53% | [13]; at 1.2 µM -20% | [13]; at 3.7 µM -8% | [13]; at 11.0 µM 9% | [13]; at 33.0 µM 43% | [14]; [17] 45% | [15]; at 1.2 µM -6% | [15]; at 3.7 µM -5% | [15]; at 11.0 µM 0% | [15]; at 33.0 µM 30%
active: [1]; at 100.0 µM 99% | [2]; at 100.0 µM 99% | [4]; at 100.0 µM 99% | [5]; [18] 99% | [5]; at 50.0 µM 97.9% | [5]; at 100.0 µM 99% | [6]; [18] 99% | [6]; at 50.0 µM 98.8% | [6]; at 100.0 µM 99% | [7]; at 100.0 µM 99% | [8]; [18] 98% | [8]; at 50.0 µM 98.5% | [9]; at 100.0 µM 99% | [10]; [18] 98% | [10]; at 50.0 µM 98% | [16]; at 100.0 µM 100% | [13]; at 100.0 µM 99% | [14]; [18] 98% | [14]; at 50.0 µM 98.5% | [15]; at 100.0 µM 99%

— PubChem BioAssay (NCI)
